# Epigenetic derep = regulators of epigenetic silencing causing reporter derepression in mouse cells; murine LDR cells, GFP reporter derepression, 30 h; Potency, µM (top dose mostly 53.9 µM), inactives show at the top dose GFP activation, actives largely listed as activators; 280,000 compounds, 0.2% hits; note: potency is the fitted concentration of half-maximal effect; % of control where 0% means no effect; nearly all actives have a fitted effect of over 60% in size
#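 Murine LDR cells carrying a silenced, genomically integrated CMV-driven GFP reporter were exposed to compound for 30 hours at 37 C. After PBS washes, GFP-positive cells (20–120 um objects) were counted by laser-scanning microplate cytometry.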
# CBFb RUNX1 block = blocks binding between human CBF-beta and RUNX1; Q01196+Q13951; AlphaScreen CBFb-His/RUNX1-biotin binding, biochemical; Potency, µM (top dose mostly 59.8 µM), without a hit: top-dose activity, negative = inhibition, actives largely listed as inhibitors; 230,000 tested, under 10 active; note: % of control where 0% means no effect
# Target sequence (Q01196 whole entry, looked up): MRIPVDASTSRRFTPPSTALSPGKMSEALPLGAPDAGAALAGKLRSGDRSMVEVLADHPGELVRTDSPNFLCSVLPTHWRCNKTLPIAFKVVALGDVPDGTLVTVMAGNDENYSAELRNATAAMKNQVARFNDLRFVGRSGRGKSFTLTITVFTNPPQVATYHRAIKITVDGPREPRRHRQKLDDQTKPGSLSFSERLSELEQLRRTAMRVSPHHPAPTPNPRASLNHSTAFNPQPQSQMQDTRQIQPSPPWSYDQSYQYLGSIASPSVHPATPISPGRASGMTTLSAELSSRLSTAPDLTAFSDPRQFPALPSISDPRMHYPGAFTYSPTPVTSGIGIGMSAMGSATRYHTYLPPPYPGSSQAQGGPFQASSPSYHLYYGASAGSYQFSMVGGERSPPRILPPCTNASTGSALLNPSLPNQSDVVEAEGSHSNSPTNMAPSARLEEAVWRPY
# Target sequence (Q13951 whole entry, looked up): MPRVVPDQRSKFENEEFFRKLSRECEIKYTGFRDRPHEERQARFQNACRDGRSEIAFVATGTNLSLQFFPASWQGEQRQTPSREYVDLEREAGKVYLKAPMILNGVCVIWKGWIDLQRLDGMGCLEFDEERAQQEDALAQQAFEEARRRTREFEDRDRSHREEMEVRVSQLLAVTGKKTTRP
#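 His-tagged CBF-beta and biotinylated RUNX1 (30 nM each) were premixed 20 min at room temperature, exposed to compound for 15 min, then given nickel-chelate and streptavidin AlphaScreen beads (50 ng each). After 90 min, AlphaScreen signal was read.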
# TRb SRC2 PPI = disrupts binding of human TR beta to SRC2; P10828; TRbeta-SRC2 peptide binding, fluorescence polarization; receptor liganded with 1 µM T3; Potency, µM (doses to about 106 µM), without a hit: top-dose activity change, negative = inhibition, actives largely listed as inhibitors; 280,000 compounds, 0.065% hits;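 note: potency is the fitted concentration of half-maximal effect; plate controls were bound peptide for no effect and peptide without receptor for full effect; nearly all actives have a fitted effect of over 50% in size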
#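 Human TRb LBD (0.6 uM) plus Texas Red-labeled SRC2 peptide (20 nM), 1uM T3, 5% DMSO, 5 hr at ambient temperature. Decreased polarization (555/632 nm) flags inhibition; data normalized to free and bound peptide controls.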
# GoLoco inh red = RGS12 GoLoco-Gai1 interaction inhibition; P63096; Gai1:RGS12 GoLoco peptide FP, rhodamine, 10 min; 230,000 compounds, 0.44% hits; Potency, µM (series often up to 61.6 µM), inactives show at the top dose activity, negative = inhibition, hits mostly inhibitors; AID 880; active = well fitted inhibition curve with a large enough effect, not every such curve was filed as active; inactive = no such curve, though single readings can be large or run the other way; note: potency is the fitted concentration of half-maximal effect; % is set by controls: 0 for no effect and ±100 for the full control effect; nearly all actives have a fitted effect of over 30% in size
# TR SRC2 fluor cs = Texas Red fluorescence interference in TRb-SRC2 counter-screen | TRb/SRC2 Texas Red total fluorescence interference | Potency, µM (series often up to 106 µM), for the others: top-dose fluorescence change, negative = quenching | 280,000 compounds, 0.29% hits; active = well fitted curve in either direction with a large enough effect; inconclusive = small, poorly fitted or top-dose-only effect; note: potency is the fitted concentration of half-maximal effect; % is set by controls: 0 for no effect and ±100 for the full control effect
#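 Flags fluorescent or light-absorbing compounds by total fluorescence, S + 2P, at 555 nm excitation and 632 nm emission. Mixture: 20 nM Texas Red SRC2 peptide, 0.6 uM human TRb LBD, 1 uM T3, 5% DMSO; compound exposure 5 h at ambient temperature.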
# Numbers without * were called inactive; ? = inconclusive; · = not tested or not shown; [ ] = another dose, or the depositor's remark. Sampled rows, rich in hits. Any-hit rate of the full collection: about 0.71%. Unless noted, calls come from the whole dose curve; as a rule, active = well fitted curve in the direction sought with a large enough effect; inconclusive = small, poorly fitted or top-dose-only effect, or another doubt; inactive = no such curve, though single readings can be large; an effect the other way counts as inactive or inconclusive.
SMILES,Epigenetic derep,CBFb RUNX1 block,TRb SRC2 PPI,GoLoco inh red,TR SRC2 fluor cs
Cc1ccccc1Nc1c(-c2ccccn2)nc2ccccn12,1%,·,10%,4%,0%
Cc1c2cnn(-c3ccccc3)c(=O)c2c(C)n1C(C)C(=O)Nc1ccccc1C(F)(F)F (centres undefined),-2%,·,-7%,·,-3%
CCCCCCCCCCCC[N+](C)(C)C,·,·,8%[201 µM],·,-2%[201 µM]
Nc1c(C(=O)C2CC2)sc2nc(-c3cccs3)cc(C(F)(F)F)c12,3.5µM*,7%,-4%,40%,-5%
CC(CN(C)C)NC(=O)c1ccc(Cc2nc3ccccc3[nH]2)cc1 (centres undefined),-3%,·,·,·,·
CN(C)c1ccc(/C=C(/C(=O)c2ccc(Cl)cc2Cl)n2cncn2)cc1,?,-1%,-9%,43%,31623µM*[quencher]
CC(C)OC(=O)c1cc(C(=O)OC(C)C)cc([N+](=O)[O-])c1,·,·,-5%[201 µM],·,0%[201 µM]
CCCN(c1c(C)n(C)n(-c2ccccc2)c1=O)S(=O)(=O)c1ccc(C)cc1,-1%,·,-1%,·,?
C=CC1=C(C)C2=NC1=CC1=NC(=CC3=NC(=CC4=NC(=C2)C(C)=C4CCC(=O)O)C(CCC(=O)O)=C3C)C(C=C)=C1C.[Zn],-3%,?,13µM*,5.6µM*,28µM*[fluorescent]
CC1(C)CC(OC(=O)CCCCCCCCC(=O)OC2CC(C)(C)NC(C)(C)C2)CC(C)(C)N1,·,·,-2%[201 µM],·,-1%[201 µM]
C[N+]1(C2CCC3CCC2C3O)CCCC1 (centres undefined),-3%,16%,-1%,16µM*,-4%
CC(=O)C(C)Oc1ccc(Cc2ncc(C(F)(F)F)cc2Cl)cc1 (centres undefined),-2%,19%,7%,6%,-2%
CCOC(=O)c1ccc(N/C=C/C(=O)C(C)(C)C)cc1,-10%,7%,2%,4%,0%
CCCCc1cc(=O)oc2cc(C)c3c(C(C)(C)C)coc3c12,-2%,·,-5%,·,100µM*[quencher]
CCN(CC)C(=S)S,·,·,2%,·,-2%
COc1ccc(C(=O)/C=C2\Sc3ccccc3N2C)cc1,-3%,22%,0%,11%,-4%
CCCCC(=Nc1ccc(N)cc1)C1=C(O)C(C(=O)OC)C(C)(C)CC1=O (centres undefined),3%,-18%,?,25µM*,?
O=c1n(Cc2ccc([N+](=O)[O-])cc2)c2ccccc2c2nc(-c3ccccc3)nn12,-2%,·,-21%,·,100µM*[quencher]
Nc1ccc(-c2ccc(Nc3cc(S(=O)(=O)O)c(N)c4c3C(=O)c3ccccc3C4=O)cc2)c(S(=O)(=O)O)c1,·,·,·,-27%[14.2 µM],·
C=C[C@H]1CCC=C2C(=O)CCC[C@@H]21,1%,7%,3%,-3%,0%
O=C(Cn1nnc(-c2ccccc2Cl)n1)Nc1ccc(Br)cc1,-1%,·,-5%,·,-11%
C=CC(=O)OCC(C)OCC(C)OCC(C)OC(=O)C=C (centres undefined),·,·,-3%[201 µM],·,-2%[201 µM]
Cc1ccc2oc3c(c(=O)c2c1)C(c1ccc(O)cc1)N(CCCN(C)C)C3=O (centres undefined),0%,·,-18%,·,5.6e-05µM*[quencher]
N#CC(C#N)=C1C=C2C=C(N3CCCCCC3)CCC2CC1 (centres undefined),?,12%,-5%,-115%,10%
CCc1oc(C(=O)O)cc1CN(CC)CC,0%,3%,1%,8%,0%
SMILES,Epigenetic derep,CBFb RUNX1 block,TRb SRC2 PPI,GoLoco inh red,TR SRC2 fluor cs
C/C(=N\NC(=O)c1ccccc1F)c1ccc2c(c1)Nc1ccccc1S2,11µM*,-2%,-5%,13%,1%
Cc1nn2c(NCc3ccccn3)c3c(nc2c1-c1ccccc1)CCC3,22µM*,-8%,1%,-16%,-4%
O=c1c2ccccc2c(C=Nc2ccc(S(=O)(=O)N3CCCCC3)cc2)c(O)n1-c1ccc(Cl)cn1,6%,-15%,-12%[53 µM],-11%,35µM*[quencher]
O=C(CSc1cccc2cccnc12)N/N=C/c1ccc(F)cc1,0%,-2%,-1%,-3%,-3%
Oc1ccc(N=Cc2ccc(OCc3ccccc3)cc2)cc1,?,-23%,40µM*,-103%,13%
C/C(=N\NC(=O)c1ccc(O)cc1)c1ccc2c(c1)Nc1ccccc1S2,0%,-8%,2%,2%,-3%
CCC(C)NC(=O)COC(=O)c1csc2c1CCCC2 (centres undefined),2%,-6%,?,-2%,0.0004µM*[quencher]
Cc1csc(NC(=O)c2cc(-c3ccco3)nc3ccccc23)n1,1%,-7%,-21%[53 µM],35%,7.1µM*[quencher]
CCn1c(O)c(/C=N/N=C/c2ccc(OC)cc2)c2cc(C3=NNC(=O)CC3)ccc21,7.1µM*,10%,2%,14%,0%
COc1ccc(S(=O)(=O)N2CCN(c3ccccc3F)CC2)cc1-c1noc(C)n1,1.1µM*,·,-3%,·,-1%
CC1(C)CC(=O)C=C(N2CCN(C3=CC(=O)CC(C)(C)C3)CC2)C1,-1%,2%,-5%,14%,0%
COc1ccc2c(Cc3c4ccccc4cc4ccccc34)cncc2c1O,·,·,·,3%[14.2 µM],·
Oc1ccccc1Nc1nc2ccccc2n2nnnc12,13µM*,·,-2%,·,-1%
CC(=O)[C@]1(O)Cc2c(O)c3c(c(O)c2[C@@H](O[C@H]2C[C@H](N)[C@H](O)[C@H](C)O2)C1)C(=O)c1ccccc1C3=O,?,1%,?,1.6µM*,45µM*[fluorescent]
CCOC(=O)c1c(NC(=O)c2ccccc2Cl)sc2c1CCc1ccccc1-2,7%,?,-5%,-5%,-1%
O=C(O)CSc1cccc2cccnc12,18µM*,-3%,4%,4%,-5%
Cc1nn(-c2ccc(S(=O)(=O)O)cc2)c(O)c1N=Nc1ccc(-c2ccc(N=Nc3ccc4c(S(=O)(=O)O)cc(S(=O)(=O)O)c(N)c4c3O)c(O)c2)cc1O.[Cu].[Cu],·,·,·,3.2µM*,·
O=C(COc1ccccc1[N+](=O)[O-])N/N=C/c1ccc(OC(=O)c2ccco2)cc1,3%,?,-11%,1%,282µM*[quencher]
C=C(C)C(=O)OCCN(C)C,·,·,5%[201 µM],·,4%[201 µM]
CCc1nc(-c2cc(S(=O)(=O)N3CCN(c4ccccc4F)CC3)ccc2OC)no1,4%,·,-4%,·,-1%
O=C(Cl)c1cccc(C(=O)Cl)c1,·,·,-5%[201 µM],·,-3%[201 µM]
Cc1cc(NC(=O)CSc2cc(Cl)ccc2Cl)n(-c2ccccc2)n1,0%,-4%,-23%[53 µM],-24%,32µM*[quencher]
CCOCCOCCOCC,·,·,4%[201 µM],·,1%[201 µM]
CCc1nnc(/N=C/c2c(O)n(-c3ccc(Cl)cn3)c(=O)c3ccccc23)s1,-1%,-6%,-5%,5%,-2%
CC(=O)OC1C2CCC1C([N+]1(C)CCCCC1)CC2 (centres undefined),-3%,2%,2%,14µM*,-1%
O=C(/C=C/Nc1ccccc1)c1ccccc1,1%,-2%,8%,-17%,1%
O=C(O)c1cccc(NC2=C(Cl)C(=O)c3ccccc3C2=O)c1,-4%,-13%,10%,14µM*,-10%
O=C(Cn1c2ccccc2c(=O)c2ccccc21)N/N=C/c1ccc(N2CCCC2)c([N+](=O)[O-])c1,-1%,-3%,2%,11%,2%
